Source: PubChem BioAssay AID504850 (National Center for Advancing Translational Sciences (NCATS), 2011)
Out of some 2,300 compounds screened, about 1,200 (52%) were called active. About 34% were inconclusive and are not listed. The set was probably picked from earlier hits. Some of the results follow. Unmarked numbers belong to inactive results. Calls follow the shape of the dose curve; as a rule, active = well fitted inhibition curve with a large enough effect; inconclusive = small, poorly fitted or top-dose-only effect, or effect the other way; inactive = no such curve, though single readings can be large or run the other way.

Experiment: Confirmation screen for delayed death inhibitors of the malarial parasite plastid, 48 hour incubation; also: nearly all actives have a fitted effect of over 65% in size
Conditions: P. falciparum-infected erythrocytes, luciferase growth; series mostly up to 28.7 µM; activity change, negative = inhibition: at the top concentration
Summary of the method: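 Single-generation (48 h, 37 C) exposure of integrated firefly luciferase-reporter P. falciparum in red cells, 0.1% parasitemia at 2% hematocrit, Albumax-supplemented RPMI. Falling luciferase signal marks parasite growth inhibition.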
% is scaled to controls: 0 for no effect and ±100 for the full control effect; potency is read from the fitted curve at half-maximal effect.

Compound | Potency | activity change, negative = inhibition [%]
O=C1c2ccccc2C(=Nc2ccccc2)C1c1cccc(Br)c1 (stereo unspecified) | 3.98 µM (active) | 
O=C(c1ccc(Br)cc1)C(CN1CCOCC1)c1ccccc1 (stereo unspecified) | 7.08 µM (active) | 
COc1cc(OC)cc(C(=O)Nc2ccc3c(c2)CCCN3C(=O)c2cccs2)c1 | 12.6 µM (active) | 
O=C(NCCN1CCN(c2ccc([N+](=O)[O-])cc2)CC1)NCc1ccccc1 | 12.6 µM (active) | 
COC(=O)COc1ccc(S(=O)(=O)NCCC2=CCCCC2)cc1Cl |  | -21.8
CCC(C)[C@H](NC(=O)[C@H](Cc1ccccc1)n1c(=O)[nH]c2ccccc2c1=O)C(=O)NCC1CCC(C(=O)O)CC1 (stereo partly specified) | 12.6 µM (active) | 
Cc1c(Cl)ccc2c(C(=O)O)cc(-c3ccccc3)nc12 |  | 13.9
Cc1ccc(S(=O)(=O)N2CCN(c3ccc(C(=O)N4CCOCC4)cc3[N+](=O)[O-])CC2)cc1 | 7.08 µM (active) | 
CCOc1ccc(C2c3[nH]c4ccccc4c3CCN2Cc2cccn2-c2ncccn2)cc1 (stereo unspecified) | 12.6 µM (active) | 
O=c1[nH]c(=O)n(Cc2ccco2)c2c1C(C(F)(F)F)(C(F)(F)F)N=C(CCc1ccccc1)N2 | 11.2 µM (active) | 
Cc1ccc(Cl)cc1N1CCN(c2cccc[n+]2C)CC1 | 3.16 µM (active) | 
Cc1ccc(Nc2nc(NCc3ccco3)c3ccccc3n2)cc1 | 2 µM (active) | 
Cc1cccc(C)c1NC(=O)CCCSc1nnc(-c2ccc(F)cc2)n1-c1ccccc1 | 15.8 µM (active) | 
Cc1cc(NC(=O)COC(=O)c2ccccc2S(=O)(=O)N(C)c2ccccc2)no1 | 8.91 µM (active) | 
COc1cccc(S(=O)(=O)NCc2ccc(C(=O)NCc3ccccn3)cc2)c1 |  | -4.44
Cc1oc2c(c1C(=O)N1CCOCC1)C(=O)c1ccccc1C2=O | 2 µM (active) | 
COc1cc(CN2CCN(S(=O)(=O)c3ccccc3)CC2)cc(OC)c1OC | 3.16 µM (active) | 
CC(=O)c1ccc(NC(=S)Nc2ccc3cn[nH]c3c2)cc1 |  | 5.49
Cn1cc([N+](=O)[O-])c(C(=O)Nc2nccs2)n1 |  | 0.495
CCOC(=O)c1c(C)nc(C)c(C(=O)OCC)c1-c1ccc(Br)cc1 | 12.6 µM (active) | 
COc1ccc(NC(=O)[C@H](Cc2c[nH]c3ccccc23)NC(=O)[C@@H]2Cc3ccccc3CN2)cc1 | 7.94 µM (active) | 
C[C@H]1CN=C2N(CCNC(=O)CCC3CCCCC3)[C@H](Cc3ccc(O)cc3)CN21 | 11.2 µM (active) | 

Compound | Potency | activity change, negative = inhibition [%]
O=C(/C=C/c1ccccc1)Nc1sc2c(c1C(=O)O)CCC2 |  | -6.98
Cc1noc(/C=C/c2nn(C)cc2Cl)c1[N+](=O)[O-] | 12.6 µM (active) | 
CC(=O)c1ccc(NC(=O)C2Cc3ccccc3CN2C(=O)c2ccccc2)cc1 (stereo unspecified) | 14.1 µM (active) | 
COc1ccc(-c2nnc3ccc(SCC(=O)Nc4nc5ccc(C)cc5s4)nn23)cc1OC | 1.26 µM (active) | 
O=C(CCN1C(=O)/C(=C/c2ccccc2)SC1=S)NCCc1ccc(O)cc1 |  | -6.1
CN(CCOc1ccccc1)C(=O)C1CCC(=O)N(CCN2CCOCC2)C1 (stereo unspecified) |  | -9.41
CCCOc1cc(NCc2ccccc2)c2ncn(C(C)C)c2c1 | 5.01 µM (active) | 
COc1ccc(S(=O)(=O)N2CCC(C(=O)Nc3ccccc3N3CCCCC3)CC2)cc1OC | 11.2 µM (active) | 
COc1ccc2[nH]c3c(NCCN(C(C)C)C(C)C)ncnc3c2c1 | 5.62 µM (active) | 
COc1ccc(OCCOc2ccc(S(=O)(=O)N3CCCC3)cc2C(N)=O)cc1 | 11.2 µM (active) | 
CC[C@@H]1CC=C[C@H]2[C@H]1C(=O)N(Cc1ccccc1)[C@H]2c1ccoc1 | 7.08 µM (active) | 
O=C(c1ccc([N+](=O)[O-])cc1)n1nc(-c2ccccc2)nc1NCc1ccc(F)cc1 |  | -27.9
CCc1ccc(-c2cn(C3CCCCC3)c(=S)[nH]2)cc1 | 14.1 µM (active) | 
O=S(=O)(c1cccs1)N1CCC(CO)(Cc2cccc(F)c2)CC1 |  | -62
COc1cc(/C=C/C(=O)c2ccc(Cl)s2)cc(OC)c1O | 14.1 µM (active) | 
CCCCCCCNC(=O)C1(CC2CC(c3ccc(Cl)cc3)=NO2)CCN(C(=O)Cc2ccc(F)cc2)CC1 (stereo unspecified) | 11.2 µM (active) | 
CC1=CC(=O)O[C@@H]1[C@@]1(C)C[C@H]2OC(=O)C[C@H]3[C@@H](C)C(=O)C(O)=C1[C@@]23CO |  | -14.3
CS(=O)(=O)Nc1ccc(C2=NN(C(=O)c3ccco3)C(c3ccc(F)cc3)C2)cc1 (stereo unspecified) | 12.6 µM (active) | 
COC(=O)c1ccc(CSc2ccccc2C)o1 |  | -5.45
COc1ccc(N(CC(=O)NCCSCc2ccc(C)cc2)S(=O)(=O)c2ccccc2)cc1 | 12.6 µM (active) | 
CC1CCN(C(=O)C2CCCN(c3ncnc4c3nc3n4CCCCC3)C2)CC1 (stereo unspecified) | 14.1 µM (active) | 
COc1ccc(NS(=O)(=O)c2ccc(N3CCOCC3)c(NC(=O)c3ccc(OC)cc3)c2)cc1 | 11.2 µM (active) | 

Compound | Potency | activity change, negative = inhibition [%]
C=CCNC(=O)c1onc(CSc2cc(C)ccc2C)c1C(=O)O |  | -10.4
Cc1ccc(C)c(/C=C/C(=O)c2ccccc(=O)c2O)c1 | 14.1 µM (active) | 
O=C(Nc1ccccc1SCC1CSc2nc3ccccc3c(=O)n21)c1cccc(Cl)c1 (stereo unspecified) | 11.2 µM (active) | 
COc1ccc(NC(=O)Cc2coc3cc(C)c(C(C)C)cc23)cc1S(=O)(=O)N1CCOCC1 | 12.6 µM (active) | 
Cn1nccc1C(=O)N1CCc2c([nH]c3ccccc23)C1c1ccc(F)cc1 (stereo unspecified) | 7.94 µM (active) | 
CCOc1ccc(-c2c(C(=O)N/N=C/c3ccc(OC(C)C)cc3)nnn2-c2nonc2N)cc1 | 15.8 µM (active) | 
COc1cc(CNC(=O)CCn2nc(C)c3c(C)n(-c4ccccc4)nc3c2=O)cc(OC)c1OC | 12.6 µM (active) | 
c1ccc(SCc2cn(C[C@H]3CC[C@@H]([C@@H]4CC[C@H](Cn5cc(CSc6ccccc6)nn5)O4)O3)nn2)cc1 | 14.1 µM (active) | 
CCCc1c(CC)c(=N)c2ccccc2n1C | 0.282 µM (active) | 
O=C(c1ccc(Cl)cc1)C(CN1CCCC1)c1ccccc1 (stereo unspecified) | 10 µM (active) | 
COc1ccccc1NC(=O)c1ccc2nc(-c3ccccc3)c(-c3ccccc3)nc2c1 |  | 1.49
CC(=O)c1ccc(NC(=O)C[n+]2cccc(C)c2)cc1 |  | -2.21
COc1ccc(Cc2nc3ccc(C(=O)NCCc4ccccn4)cc3o2)cc1OC | 14.1 µM (active) | 
O=[N+]([O-])c1cccc(-c2c[n+]3c(n2-c2ccccc2)SCC3)c1 | 2.51 µM (active) | 
CN(CCC#N)C(=O)COC(=O)c1ccc2[nH]c3c(c2c1)CCCC3 |  | -8.6
COc1cc(/C=C/C(=O)NC(=O)c2ccccc2O)ccc1OC(C)=O | 10 µM (active) | 
N#Cc1ccccc1S(=O)(=O)N1CCC(C(=O)NCc2ccccc2CN2CCCC2)CC1 | 12.6 µM (active) | 
COc1ccc(NC(=O)CCCn2cc([N+](=O)[O-])cn2)cc1 |  | -1.74
COc1cc(C(=O)Nc2ccc(Nc3ccccc3)cc2)cc(OC)c1OC | 11.2 µM (active) | 
O=C1C2CCCN2C(c2ccccc2)N1c1ccc(Cl)cc1 (stereo unspecified) |  | -19.3
CN(C)c1ccc(O)c2c1CC1CC3[C@@H](N(C)C)C(=O)C(C(N)=O)=C(O)[C@]3(O)C(=O)C1=C2O (stereo partly specified) | 2.24 µM (active) | 
Cc1ccc2c(CN(C)Cc3cccc(Cl)c3)cc(=O)oc2c1C |  | -20.7

Compound | Potency | activity change, negative = inhibition [%]
COc1ccc2nc3sc(C(=O)NCCN4CCc5ccccc5C4)cc3cc2c1 | 8.91 µM (active) | 
Nc1c(C(=O)CSc2nc3ccccc3o2)c(=O)[nH]c(=O)n1C1CC1 | 14.1 µM (active) | 
CC(C)(C)OC(=O)[C@H]1[C@H](c2ccc([N+](=O)[O-])cc2)C2(C(=O)c3ccccc3C2=O)C2c3ccccc3C=NN21 (stereo partly specified) | 4.47 µM (active) | 
Cc1cc(C)c(NC(=O)c2cccc3c2C(=O)N(C2CCCCC2)C3)c(C)c1 | 10 µM (active) | 
CC(=O)OC[C@H]1O[C@@H](n2ncc(=O)[nH]c2=O)[C@H](OC(C)=O)[C@@H]1OC(C)=O |  | -3.23
COC(=O)[C@]1(CC(C)C)N[C@H](c2ccc(-c3ccc(F)cc3)c(OC)c2)[C@@H]2C(=O)N(C)C(=O)[C@@H]21 | 6.31 µM (active) | 
Cc1ccc(S(=O)(=O)Nc2cccc3cccnc23)cc1 | 7.08 µM (active) | 
COc1ccc(C(=O)NC2CC2)cc1OC1CCN(C/C=C/c2ccccc2)CC1 | 8.91 µM (active) | 
CC(C)Oc1ccccc1-c1cc(C(=O)N/N=C/c2cccnc2)c2ccccc2n1 | 11.2 µM (active) | 
O=C(NNc1ccnc2cc(Cl)ccc12)C1CCCCC1 | 0.891 µM (active) | 
COc1ccc(Cn2c(-c3ccccc3)nc3c(c(=O)c4ccccc4n3C)c2=O)cc1 | 11.2 µM (active) | 
Cc1ccccc1C(=O)Nc1ccc2c(c1)CCCN2C(=O)c1cccs1 | 12.6 µM (active) | 
O=c1[nH]c(NCc2ccccc2)nc2c1CCC2 |  | -13.4
Cc1c(OCC(=O)NCC(O)c2ccccc2)ccc2c3c(c(=O)oc12)CCC3 (stereo unspecified) | 14.1 µM (active) | 
COc1cccc(CN(C)Cc2cc(=O)oc3c(C)c(C)ccc23)c1 |  | -26.2
Cc1ccc2nc(CNC(=O)C3CCC(=O)N(Cc4ccccc4F)C3)cn2c1 (stereo unspecified) | 12.6 µM (active) | 
Cc1c(C(c2ccc(Br)cc2)c2c(C)n(C)n(-c3ccccc3)c2=O)c(=O)n(-c2ccccc2)n1C | 12.6 µM (active) | 
Cc1c(OC(C)C(=O)NCC2CCC(C(=O)O)CC2)ccc2c1oc(=O)c1ccccc12 (stereo unspecified) | 14.1 µM (active) | 
COc1cc2c(O)c3c(c(-c4ccc5c(c4)OCO5)c2cc1OC)C(=O)OC3 | 10 µM (active) | 
N#C/C(=C\C=C\c1ccccc1[N+](=O)[O-])C(=O)NC1CCCCC1 | 4.47 µM (active) | 
